PubChem BioAssay AID1645857 (Buhrlage Lab, Dana-Farber Cancer Institute and Novartis …, 2021)
Among all 47,000 compounds or so, about 1,400 (3%) were called active. The sample holds actives, similar compounds and a random draw of the others, so the mix is not that of the screen. Unmarked numbers belong to inactive results. Cut-off read from the data, not from the text of the source: active = inhibition above about 30%; inactive = the rest.

What follows are compounds tested against Ubiquitin carboxyl-terminal hydrolase 28 (Homo sapiens) (UniProt Q96RU2) (assay: blocks human USP28 ubiquitin-rhodamine cleavage (AID 1645857)). Conditions: purified USP28, Ub-rhodamine cleavage fluorescence, 30 min; at 25 µM; hits give high values.
Chain of Ubiquitin carboxyl-terminal hydrolase 28 (Homo sapiens) (Q96RU2 whole entry, looked up): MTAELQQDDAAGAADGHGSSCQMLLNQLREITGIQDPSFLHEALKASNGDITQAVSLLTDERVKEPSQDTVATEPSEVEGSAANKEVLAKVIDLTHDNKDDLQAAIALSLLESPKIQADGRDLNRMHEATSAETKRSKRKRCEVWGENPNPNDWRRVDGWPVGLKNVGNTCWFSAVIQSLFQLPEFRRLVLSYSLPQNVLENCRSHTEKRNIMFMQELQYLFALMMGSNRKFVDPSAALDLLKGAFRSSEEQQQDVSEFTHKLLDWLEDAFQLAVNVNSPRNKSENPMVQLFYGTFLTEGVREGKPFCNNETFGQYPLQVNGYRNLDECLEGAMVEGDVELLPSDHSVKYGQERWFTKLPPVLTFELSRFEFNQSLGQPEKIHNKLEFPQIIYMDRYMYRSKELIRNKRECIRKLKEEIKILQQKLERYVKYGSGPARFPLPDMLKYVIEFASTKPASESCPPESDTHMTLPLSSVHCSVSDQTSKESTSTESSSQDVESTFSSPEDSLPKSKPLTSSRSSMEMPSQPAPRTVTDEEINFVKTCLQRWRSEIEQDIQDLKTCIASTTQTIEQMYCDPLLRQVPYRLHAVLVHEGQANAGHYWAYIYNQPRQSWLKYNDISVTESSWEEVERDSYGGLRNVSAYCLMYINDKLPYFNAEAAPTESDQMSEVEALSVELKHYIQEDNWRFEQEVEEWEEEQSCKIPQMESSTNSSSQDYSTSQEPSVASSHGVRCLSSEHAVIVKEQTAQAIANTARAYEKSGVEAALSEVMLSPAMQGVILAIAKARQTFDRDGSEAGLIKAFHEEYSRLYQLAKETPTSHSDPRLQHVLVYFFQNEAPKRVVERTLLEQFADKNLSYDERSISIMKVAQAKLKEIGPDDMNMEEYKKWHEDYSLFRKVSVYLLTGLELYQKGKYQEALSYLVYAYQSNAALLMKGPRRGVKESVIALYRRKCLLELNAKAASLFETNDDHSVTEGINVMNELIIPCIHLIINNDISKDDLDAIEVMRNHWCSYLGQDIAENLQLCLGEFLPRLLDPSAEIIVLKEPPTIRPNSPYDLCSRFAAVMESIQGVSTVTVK
`Cc1ccc(-n2cc(-c3noc(C(=O)Nc4ccc(F)cc4C)n3)nn2)cc1` was tested, and the inhibition was 13.4%.
For `CS(=O)(=O)N1CCC2(CC1)CN(C(=O)c1ccc3[nH]ccc3c1)Cc1ccccc1O2`, the inhibition was 7.47%.
With `Clc1cc2nc(N3CCN(c4ccccn4)CC3)c3nncn3c2cc1Cl` the inhibition was 36.5% (active).
Compound `O=C(Cn1cccc(-c2nc(-c3ccccc3)no2)c1=O)Nc1ccccc1F` has an inhibition of 6.71%.
With `CC1CCc2c(cnc3c(C(=O)NCc4cccnc4)cnn23)C1` (stereo not given) the inhibition was -1.11%.
In the case of `Cc1ccc(NS(=O)(=O)c2cc3n(c2)CCN(C)C3=O)cc1`, the inhibition is reported as -5.99%.
In the case of `NC(=O)c1c(NC(=O)/C=C/C(=O)O)sc2c1CCCCCC2`, the inhibition is reported as -7.88%.
`O=C(N[C@@H](Cc1ccccc1)C(=O)N1CCc2ccccc2C1)c1cccnc1` was tested, and the inhibition was 5.48%.
Work on `Cc1cccc(NC(=O)c2cnn3c2NC2=C(C(=O)CCC2)C3c2ccccc2)c1` (stereo not given) yielded an inhibition of -27.3%.
`Nn1c(SCC(=O)Nc2ccccc2F)nnc1-c1n[nH]c2c1CCC2` gave an inhibition of -7.92%.
In the case of `O=C(NCc1noc(-c2ccccc2)n1)C1CCCC1`, the inhibition is reported as -13.9%.
With `COCCCNC(=O)c1cc2c(=O)n3ccccc3nc2n1Cc1ccccc1` the inhibition was 9.14%.
In the case of `N#Cc1ccccc1Cn1c(=O)n(CCCC(=O)NCc2ccc(F)cc2)c(=O)c2ccccc21`, the inhibition is reported as 8.1%.
In the case of `CCc1ccc(NC(=O)N2C[C@H]3C[C@H]4[C@](C2)(CN(Cc2cccnc2)S4(=O)=O)O3)cc1`, the inhibition is reported as 1.25%.
Compound `Cc1ccc(C)c(NC(=O)c2cn(C)cc3c(=O)n(-c4ccccc4)nc2-3)c1` has an inhibition of 2.87%.
`CCOC(=O)c1ccc(NC(=O)CSc2nnc(CNC(=O)c3ccc(OC)cc3)n2C)cc1` was tested, and the inhibition was -5.59%.
With `CN1C(=O)[C@H](Cc2ccccc2)N(C)C(=O)[C@@H]2[C@H]1CCN2C(=O)Nc1cccc(C#N)c1` the inhibition was -9.42%.
In the case of `COc1cccc(NC(=O)C(C#N)C(=O)C2CC2c2cccc(C)c2)c1` (stereo not given), the inhibition is reported as 26.5%.
Compound `COc1ccc(CCNC(=O)CSc2cn(CCNC(=O)c3ccccc3C)c3ccccc23)cc1OC` has an inhibition of 13.1%.
Compound `O=CNC1CC2(CCCCC2)Oc2ccccc21` (stereo not given) has an inhibition of -1.81%.
`Cc1cc(-c2cc(N)n(-c3ccccc3)n2)c(C)n1-c1cccc(C(F)(F)F)c1` showed an inhibition of 3.89%.
For `CSc1ncccc1C(=O)OCc1ccc(Br)cc1`, the inhibition was 76.8% (active).
`CSc1ccccc1NC(=O)c1ccc(N2CCCC2)nn1` showed an inhibition of 3.05%.
For `O=C(/C=C/c1ccc(Cl)cc1)Nc1ccc2c(c1)OCCO2`, the inhibition was 35.4% (active).
`COc1cccc(C2c3[nH]c4ccccc4c3C[C@@H]3C(=O)N(CCCn4ccnc4)CC(=O)N23)c1` (stereo not given in full) showed an inhibition of -0.857%.
`CC(C)Cc1cc(-c2nn3c(-c4ccccc4Cl)nnc3s2)n[nH]1` was tested, and the inhibition was 30.4% (active).
Compound `Cc1nc2ccccc2n1CCNC(=O)c1ccccc1Cl` has an inhibition of -3.71%.
For `Cc1ccc(CCNCc2c(C(=O)O)n(C)c3ccccc23)cc1`, the inhibition was -5.83%.
With `CCCc1nc2sc3c(N4CCC(C)CC4)ncnc3c2c2c1CCC2` the inhibition was 2.73%.
With `COCCn1ccc(-c2cc(C(=O)N3CCCN(C)CC3)c3ccccn23)n1` the inhibition was -61%.
`C#CCOc1ccc2ccccc2c1CN1CCc2ccccc2C1` was tested, and the inhibition was 39.7% (active).
With `Cn1c(CCNC(=O)c2ccc(C(C)(C)C)cc2)nc2cccnc21` the inhibition was -229%.
With `C=C1CCC2[C@](C)(CCC[C@]2(C)C(=O)OC)[C@H]1CCc1ccoc1C[N+](C)(C)Cc1ccccc1` (stereo not given in full) the inhibition was 50.6% (active).
`COc1ccc(S(=O)(=O)c2cnc3cc(OC)c(OC)cc3c2N2CCOCC2)cc1` showed an inhibition of 3.3%.
In the case of `c1coc(CNc2nc(Nc3cccc4ccccc34)nc3ccccc23)c1`, the inhibition is reported as 43.7% (active).
`COc1cccc(-c2cc(C(=O)N3CCN(c4ccc(N5CCOCC5)nn4)CC3)[nH]n2)c1` was tested, and the inhibition was 69.8% (active).
`COc1ccc(CNC(=O)c2cccc3cccnc23)cc1` was tested, and the inhibition was 4.72%.
In the case of `O=C(c1ccccc1F)N1CCCC1c1nccnc1-c1ncc[nH]1` (stereo not given), the inhibition is reported as 8.72%.
`O=C(c1cccnc1)N1CCN(c2cc(-c3ccccc3)[nH]n2)CC1` showed an inhibition of 4.54%.
`N#Cc1ccc(C(=O)N2CCN(c3cc(-c4ccccc4)[nH]n3)CC2)cc1` gave an inhibition of -11%.
`CSc1ncccc1C(=O)Nc1ccnn1C(C)c1ccncc1` (stereo not given) gave an inhibition of -28.1%.
In the case of `O=C(CC1CCCC1)N1CCCC(n2c(=O)[nH]c3cncnc32)C1` (stereo not given), the inhibition is reported as -14.3%.
For `N#Cc1ccc(NC(=O)Nc2cccn(Cc3ccccc3F)c2=O)cc1`, the inhibition was 86.6% (active).
Compound `Cc1cc(C)n2c(SCC(=O)Nc3cc(C(C)(C)C)nn3-c3ccccc3)nnc2n1` has an inhibition of 6.69%.
With `CNc1nc2c(c(=O)n1C)CN(C(=O)Nc1ccccc1Oc1ccccc1)CC2` the inhibition was 14.2%.
